Compound activity (PubChem BioAssay)
PKA-R2B activ = activators of PKA-R2B holoenzyme, primary screen, biochemical, fluorescence polarization, Cy5-IP20, human. PKA-R2B holoenzyme dissociation; R2B truncated from residue 108, S112A mutant; 0% DMSO only, 100% 113 µM cGMP. 340,000 compounds, 0.079% hits. AID 504700, 2011. activation, % at 11.4 µM. cAMP-dependent protein kinase catalytic subunit beta (Homo sapiens) + cAMP-dependent …;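 active = activation above a cutoff set at the mean over all compounds plus 3 SD, cut at about 18% in these data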;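 also: higher means more holoenzyme dissociation and a rise in polarization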
GASC-1 inh = inhibitors of GASC-1 histone demethylase, primary screen, biochemical, fluorescence, DELFIA europium | Lysine-specific demethylase 4C (Homo sapiens), Q9H3R0 | GST-JMJD2C(1-420) H3K9me3 demethylation | inhibition, % at 2.35 µM | 330,000 compounds, 0.069% hits | AID 2099, 2009;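 active = more than half of a compound's replicate wells show inhibition beyond 50%, single wells judged on their own value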;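 also: signal counts dimethyl H3K9 product captured on neutravidin plate; 0% = median of DMSO wells and 100% = 0.3 times that DMSO median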
Target sequence (Q9H3R0 1-420 limits assumed): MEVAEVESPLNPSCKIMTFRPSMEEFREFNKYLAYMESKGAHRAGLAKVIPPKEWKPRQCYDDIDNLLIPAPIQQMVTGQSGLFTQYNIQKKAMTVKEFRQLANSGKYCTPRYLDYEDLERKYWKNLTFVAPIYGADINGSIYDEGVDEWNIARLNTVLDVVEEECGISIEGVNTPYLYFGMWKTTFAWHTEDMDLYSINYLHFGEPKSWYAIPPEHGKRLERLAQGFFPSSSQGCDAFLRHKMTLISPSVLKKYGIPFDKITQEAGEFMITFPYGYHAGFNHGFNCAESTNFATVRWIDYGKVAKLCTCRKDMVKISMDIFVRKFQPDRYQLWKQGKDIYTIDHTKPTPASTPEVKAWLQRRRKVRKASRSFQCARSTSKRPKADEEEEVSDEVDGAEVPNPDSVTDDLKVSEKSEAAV
PKA-R1A activ = activators of PKA-R1A holoenzyme, primary screen, biochemical, fluorescence polarization, Cy5-IP20, bovine R1A, mouse PKAc. cAMP-dependent protein kinase type I-alpha regulatory subunit (Bos taurus) + …. PKA-R1A dissociation; scaled: DMSO 0%, 113 µM cGMP 100%. activation, % at 11.4 µM. 340,000 compounds, 0.083% hits;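 active = percent activation above the mean of all tested compounds plus 3 SD, cut at about 19% in these data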;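 also: higher means more PKAc released from R1A so a rise in polarization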
Yeast superoxide = reduction of superoxide in aged yeast, primary screen, HTS. AID 2690, 2010. 330,000 compounds, 0.18% hits. superoxide response (% of plate mean), % at 10 µM. S. cerevisiae aged cells, superoxide DHE fluorescence; stronger effect = lower value;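 active = superoxide response under a set limit, about three screen SD below normal, cut at about 65% in these data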;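 also: yeast aged for seven days with compound at 30 °C before DHE staining; 100% = average MFI of all compound-treated wells on the plate with controls excluded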
V-ATPase pHluor = regulators of yeast V-ATPase proton pumping, primary screen, pHLuorin cytosolic pH fluorescence; S. cerevisiae; response, % at 10 µM; 350,000 compounds, 0.37% hits; in the data active = response mostly above about 7.3%, no sharp cut-off; inactive = mostly below about 5.4%; also: actives read high
PolyA inh = polyadenylation inhibitors in yeast reporter cells, primary screen, luminescence, S. cerevisiae; 300,000 compounds, 0.02% hits; activity score, % at 12 µM; S. cerevisiae SKY197-pL101 polyadenylation reporter, beta-gal luminescence; efflux-impaired pdr1/pdr3 knockout yeast; score 100 = 6 SD above DMSO;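 active = lowest replicate activity score at least 50, where 100 means six control SD above control mean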;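 also: yeast exposed to compound for 9 h at 30 °C; higher score means more reporter readthrough which indicates perturbed polyadenylation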
* hit, by the source's call; i = inactive; u = inconclusive; x = no result given. Most compounds without a hit are left out; they make up all but 0.78% or so of the library.

SMILES	PKA-R2B activ	GASC-1 inh	PKA-R1A activ	Yeast superoxide	V-ATPase pHluor	PolyA inh
COc1ccc(N(CC(=O)Nc2nccs2)S(=O)(=O)c2c(C)nn(C)c2C)cc1	-6	x	-7	102	14*	x
CC(C)(C)c1cc(C(=O)N2CCc3ccccc32)ccn1	-3	17	1	96	17*	-3
CCOc1cc(CC(=O)N[C@@H](CC(C)C)c2ccccc2N2CCCCC2)ccc1C(=O)O	-5	u	-9	95	0	-6
O=c1[nH]cnc2c1C(c1ccc(Cl)cc1)c1c(nc[nH]c1=O)O2	-3	30	19*	100	1	-19
CN(c1ccccc1)S(=O)(=O)c1ccc(NC(=O)c2ccccc2)cc1	-7	10	-12	99	-2	17
Cc1ccc(S(=O)(=O)Nc2ccc(S(=O)(=O)Nc3nccs3)cc2)c([N+](=O)[O-])c1	-2	-2	-11	122	0	35
N#CCCCc1cc2cc(F)ccc2cn1	4	5	3	89	-1	x
CCOc1ccccc1-c1c2cc(O)c(=O)cc-2oc2cc(O)c(O)cc12	-1	x	-9	x	75*	x
Oc1ccccc1N=N/C(=N/Nc1ccccc1O)c1ccccc1	0	u	-6	93	-1	19
COc1ccccc1CNC(=O)C12CC3CC(CC(C3)C1)C2	-4	-25	-14	62*	5	-4
Cc1ccc(OCC(=O)Nc2sc3c(c2C#N)CC(C)(C)NC3(C)C)cc1	-11	11	-3	86	13*	-10
CN(c1ccc(OCC(=O)NC2CCC(O)CC2)cc1)S(=O)(=O)c1ccc(Cl)cc1 (stereo not given)	3	-2	0	110	-1	x
COc1ccc(C(=O)SC2=NCCS2)cc1OC	1	8	-1	101	-2	9
Cc1ccc(S(=O)(=O)N2CCCCC2)cc1NC(=O)COC(=O)c1ccc2c(c1)OCO2	-4	0	5	109	18*	-6
O=C(CCN1CCN(c2ccccn2)CC1)Nc1ccc(F)cc1	-3	11	5	104	-3	5
O=S1(=O)[C@H]2C[C@@H]3C=C[C@@]2(CN1Cc1ccc(F)cc1)O3	1	15	0	91	-3	-21
COc1cc(NCCCn2cnc3c(OC)ncnc32)cc(OC)c1OC	2	x	9	x	2	x
O=C(COC(=O)CNC(=O)c1ccc(Cl)cc1)Nc1ccc(Cl)cn1	-5	5	3	114	13*	x
CCOc1ccc(C(=O)N2CCCC2)cc1	-7	31	-14	105	7	6
Cc1cc(C)nc(SCC(=O)NNC(=O)c2ccccc2C)n1	-2	-3	-4	65*	-1	1
Cc1cc(NC(=O)CCC(=O)N(CC(=O)NC2CCCC2)c2ccc(Cl)cc2)no1	-3	7	-10	122	-1	7
NC(=O)CSC1=N/C(=C\c2ccco2)C(=O)N1c1ccc(OC(F)F)cc1	-5	26	-5	93	2	8
O=C(CN1C(=O)NC2(CCOc3ccccc32)C1=O)NCCc1ccc(F)cc1 (stereo not given)	-5	8	4	86	3	x
O=C(C1CCCO1)N1CCN(C(=S)Nc2ccc(Cl)cc2Cl)CC1 (stereo not given)	0	-13	-5	106	17*	4
N#Cc1c2ccc([N+](=O)[O-])cc2[n+]([O-])n1-c1ccccc1	1	-3	-4	74	28*	x
SMILES	PKA-R2B activ	GASC-1 inh	PKA-R1A activ	Yeast superoxide	V-ATPase pHluor	PolyA inh
COc1ccccc1N1CCN(C(=O)CCNS(=O)(=O)c2ccc(Br)s2)CC1	-4	-6	3	107	-1	91*
CCc1sc(C(C2C(=O)CC(C)(C)CC2=O)C2C(=O)CC(C)(C)CC2=O)cc1[N+](=O)[O-]	-7	-12	-8	119	8.1*	10
COc1ccc(NC(=O)c2cc3c(COC(C)=O)cnc(C)c3oc2=Nc2cccc(C(=O)O)c2)c(OC)c1	-3	5	19*	99	-5	4
O=C(COC(=O)c1cccc(Cl)c1)NCCN1C(=O)CSC1=O	-10	-1	-1	96	16*	6
NC(=O)CSc1nc2ccccc2n1-c1ccccc1	-5	-4	-19	98	-3	13
COc1ccc(CC(=O)N2N=C(c3ccncc3)CC2(O)C(F)(F)F)cc1 (stereo not given)	-5	1	1	93	2	0
O=C(c1cc2cc(F)ccc2[nH]1)N1CCN(Cc2ccc3c(c2)OCO3)CC1	13	36	6	97	14*	1
COc1ccc(-c2cccc(NC(=O)COc3ccc(Cl)cc3)c2)nn1	-2	-5	-7	140	-1	81*
O=C(CSc1nnc(CNC(=O)c2ccccc2F)o1)NCCc1ccccc1	-4	108*	-5	103	1	9
Nc1ccc2nc3c(=O)n(CCc4ccccc4)c(=O)[nH]c3nc2c1	x	-1	x	114	51*	10
CC1(C)CC(=O)C(C(C2=C(O)CC(C)(C)CC2=O)c2cccc(O)c2)C(=O)C1 (stereo not given)	-6	x	-6	109	0	x
CC1(NC(=O)c2ccccc2)CCN(CCCc2ccccc2)C1=O (stereo not given)	-9	7	-11	93	-5	x
COC(=O)c1cc(S(=O)(=O)Nc2cc(OC)cc(OC)c2)cn1C	-7	-8	-6	99	2	26
N#Cc1c(-c2ccccc2)cc(-c2ccccc2)nc1SCCC(=O)O	3	11	-2	114	1	4
COc1ccccc1-n1c(SCC(=O)N2CCCC2)nc2cccnc21	-9	62*	-4	102	2	5
O=C(CN1CCN(c2ccccn2)CC1)Nc1ccccc1F	-2	i	2	95	-4	12
N#C/C(=N\Nc1cccc2ccccc12)c1nnc2n1CCCCC2	5	-5	-8	109	-1	-4
COC(C[C@H](O)C[C@@H](O)[C@H](C)OCc1ccccc1)OC	-2	-17	-1	x	0	-6
Cc1ccc(S(=O)(=O)N2CCOC2CNC(=O)C(=O)NCCc2ccc(S(N)(=O)=O)cc2)cc1 (stereo not given)	-6	61*	-8	103	-1	5
CC(=O)c1sc(NC(=O)CCN2C(=O)c3ccccc3C2=O)nc1C	5	-7	8	90	1	-12
CCCNC(=O)c1ccc2c(c1)C1C3CCC(C3)C1C(c1ccccc1)N2 (stereo not given)	11	-13	-12	88	19*	-19
